# Out of some 59,000 compounds screened, about 6,200 (11%) were called active. Roughly 9% stayed inconclusive and do not appear here. No stated cut-off is given here; in the data, active means max dye-equivalent concentration above about 10 nM; inconclusive means mostly about 1.1 nM to 9.6 nM; inactive means weaker than that. This excerpt belongs to a sample that is enriched for actives.
# Assay: qHTS Assay for Spectroscopic Profiling in 4-MU Spectral Region
# Conditions: compound autofluorescence, 340/450 nm, 4-MU equivalents; hits give high values
# Outline: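 Compounds in 100 mM Tris, pH 8.0, sat 15 min at room temperature before fluorescence was read at 340 nm excitation/450 nm emission; a per-plate six-point 4-MU standard curve converted signals to dye-equivalent concentration at each compound concentration.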
row,Compound,max dye-equivalent concentration
1,Cc1cc2c(cc1C)NC(c1ccccn1)C1=C(CC(C)(C)CC1=O)N2 (configuration not stated),inactive
2,CCS(=O)(=O)N1CCCC(C(=O)NCc2ccc(C)cc2)C1 (configuration not stated),inactive
3,CCCn1c(SCC(=O)N2CCc3ccccc32)nnc1-c1ccncc1,inactive
4,C[C@H](NC(=O)NCCc1ccccc1)C(=O)O,inactive
5,Cc1cccn2c(=O)c3cc(C#N)c(=O)n(CCCN4CCOCC4)c3nc12,8300 nM (active)
6,CC(C)OCCCNc1ncnc2c1[nH]c1ccc(F)cc12,12 nM (active)
7,O=C(Nc1ccc(Cl)cc1)c1ccsn1,inactive
8,CCn1cc(C(=O)N2CCN(C3CCCCC3)CC2)c2cc(OC)c(OC)cc2c1=O,inactive
9,CCn1c(NCCc2ccc(OC)c(OC)c2)nc2c1c(=O)n(C)c(=O)n2C,inactive
10,O=C(CSc1nc(-c2ccco2)cc(C(F)(F)F)n1)N1CCc2ccccc2C1,inactive
11,Cc1nc2ccccc2cc1O,2300 nM (active)
12,CC(=O)Nc1nonc1-c1nc2ccccc2n1Cc1ccccn1,inactive
13,COc1cccc(-c2nc(S(=O)(=O)c3ccccc3)c(N3CCOCC3)o2)c1,inactive
14,O=C(CN(Cc1ccccc1)C(=O)c1ccc2c(c1)OCCO2)NCc1ccc2c(c1)OCO2,inactive
15,COCCCNC(=O)c1ccc(CNS(=O)(=O)c2ccc(NC(C)=O)cc2)cc1,inactive
16,Cn1cc(-c2nc3cnc(N4CCNCC4)nc3n(CCc3ccccc3)c2=O)c2ccccc21,inactive
17,Cc1noc(C)c1S(=O)(=O)Nc1ccc(C(=O)O)cc1,inactive
18,CCOC(=O)c1[nH]cnc1C(=O)NC1CCCCC1,inactive
19,Fc1ccc(-c2nnc3sc(-c4ccc5c(c4)OCO5)nn23)cc1,26 nM (active)
20,C=CCn1c(COc2ccccc2)nnc1SCC(=O)NCC(=O)OCC,inactive
21,CCOC(=O)CSc1nnc(CNc2ccc(F)cc2)o1,inactive
22,CCOC(=O)C1(Cc2ccc(O)cc2)NC(c2ccccc2F)C2C(=O)N(C)C(=O)C21 (configuration not stated),inactive
23,COc1ccc(OC)c2c(N)c(C#N)c(C(F)(F)C(F)(F)F)nc12,140 nM (active)

row,Compound,max dye-equivalent concentration
1,Cc1ccc(NC(=O)CCN2CCc3ccccc3C2)cc1,inactive
2,CSCC[C@H](NC(=O)NCc1cccs1)C(=O)O,inactive
3,COc1cc(OC)c(C(=O)NC2CC(C)(C)NC(C)(C)C2)cc1OC,inactive
4,Cc1ccc2nc(-c3ccc(SCC(=O)Nc4cc(C)on4)nc3)[nH]c2c1,33 nM (active)
5,CCC(CC)C(=O)Nc1cc(C(=O)OC)cc(C(=O)OC)c1,inactive
6,O=C(C1CCN(S(=O)(=O)c2cccs2)CC1)N1CCCCCC1,inactive
7,Cn1c(=S)c2[nH]c(SCCCc3ccccc3)nc2n(C)c1=O,13 nM (active)
8,CC(C)Cc1nc(N2CCOCC2)c(C#N)c2c1CCC2,56 nM (active)
9,Cn1c(=O)c2c(nc(N3CCCCCC3)n2CC(=O)c2ccc(Br)cc2)n(C)c1=O,inactive
10,CC1=NCCN1S(=O)(=O)c1ccc(Br)c(C)c1,inactive
11,CCn1ccnc1C[C@@H]1COc2ccccc2O1,inactive
12,Cc1cc(C(F)(F)F)c(C#N)c(SCC(=O)NC2CC2)n1,inactive
13,CCc1nnc(NC(=O)c2nc3nccc(C)n3n2)s1,inactive
14,Cc1nc2nc(SCC(=O)NCc3ccco3)nn2c(C)c1Cc1ccccc1,inactive
15,Cc1ccc(C(=O)CS(C)(=O)=O)cc1,20 nM (active)
16,Cc1cc(C)c(C(=O)CN2C(=O)CCC2=O)cc1C,inactive
17,CCCCCOC(=O)NCCOC(=O)Nc1ccc(C(=O)OCC)cc1,inactive
18,Cc1c(NC(=O)c2coc(=O)c(Br)c2)c(=O)n(-c2ccccc2)n1C,190 nM (active)
19,CCOC(=O)N1CCN(C(=O)Cc2ccc(-n3c(=S)[nH]c4ccccc4c3=O)cc2)CC1,inactive
20,CCOc1ccc(NC(=O)CC2NCCNC2=O)cc1 (configuration not stated),inactive
21,O=S(=O)(c1ccc(Sc2nnc3ccccn23)nc1)N1CCOCC1,inactive
22,COc1ccc(N(C(=O)c2cccnc2)S(=O)(=O)c2ccc3c(c2)n(C)c(=O)n3C)cc1,inactive
23,COc1ccc2oc(=O)c(C(=O)N3CCN(c4ccccc4F)CC3)cc2c1,39 nM (active)

row,Compound,max dye-equivalent concentration
1,O=C(O)c1nn(-c2ccc(Cl)cc2)c2c1C(=O)c1ccccc1C2=O,inactive
2,CCCc1[nH]nc2c1C(c1c(C)nn(-c3ccccc3)c1Cl)C(C#N)=C(N)O2 (configuration not stated),inactive
3,O=C1C2(c3ccccc3)CN(CCCO)CC1(c1ccccc1)CN(CCCO)C2,inactive
4,O=C(NCCC1=CCCCC1)C1CCN(Cc2cnn(-c3ccccc3)c2-n2cccc2)CC1,inactive
5,CC(c1ccco1)N(C(=O)c1ccc(S(=O)(=O)N2CCCCC2)cc1)c1ccccn1 (configuration not stated),inactive
6,Cc1ccnc(N2CCN(C(=O)CSc3nc4ccccc4nc3N3CCCCC3)CC2)c1,29 nM (active)
7,CCc1ccc(Nc2ncc3c(n2)CC(c2ccco2)CC3=O)cc1 (configuration not stated),38 nM (active)
8,COc1ccc(OC)c([C@H](O)CNC(=O)CN)c1,inactive
9,Cc1cc(C)nc(N(C#N)CC(=O)Nc2ccccc2)n1,inactive
10,CCCCSc1nnc(-c2ccc(NC(=O)CC)cc2)n1C,inactive
11,COc1cccc2cc(C(=O)N(C)C)c(=O)oc12,inactive
12,COc1ccc2nc(NC(=O)c3ccc(Br)s3)sc2c1,460 nM (active)
13,CC(Nc1nc(N2CCCC2)nc2ccccc12)c1ccccc1 (configuration not stated),150 nM (active)
14,S=c1[nH]nc(SCc2ccccc2Cl)c2[nH]cnc12,inactive
15,Cn1cc(-c2nc3cncnc3n(-c3ccccc3)c2=O)c2ccccc21,inactive
16,CCn1c(CNC(=O)c2ccc(OC)c(OC)c2)nnc1SCC(=O)Nc1ccccc1,inactive
17,Cn1c(=O)c2c(nc(N3CCCCCC3)n2CC(O)COc2ccc(Cl)cc2)n(C)c1=O (configuration not stated),38 nM (active)
18,CCOC(=O)CN(C)Cc1c[nH]c2ccccc12,inactive
19,O=C(c1ccc([N+](=O)[O-])cc1)[C@@H](Br)[C@@H](Br)c1ccnc2ccccc12,inactive
20,CCn1c(=N)c(C(=O)NCCCOC)cc2c(=O)n3cccc(C)c3nc21,12000 nM (active)
21,COc1cc(C(=O)Nc2nccs2)cc(OC)c1OC,inactive
22,O=C(NCc1ccco1)c1cc2sccc2n1Cc1ccc(F)cc1,inactive
23,CCOC(=O)CSc1nnc(CNC(=O)c2cccs2)n1-c1ccccc1,inactive

row,Compound,max dye-equivalent concentration
1,CCOC(=O)N1CCC(C(N)=O)CC1,inactive
2,N#Cc1cccc(-c2nc3cnc(N4CCNCC4)nc3n(C3CC3)c2=O)c1,300 nM (active)
3,C=C(C)c1cccc(C(C)(C)NC(=O)N2CCN(c3ncccn3)CC2)c1,inactive
4,Cc1cc(C)c(NC(=O)CS(=O)CC(=O)Nc2cccnc2)c(C)c1 (configuration not stated),inactive
5,COc1ccc(Br)c2c1C[C@H](C(=O)O)CC2,inactive
6,CC(C)c1ccc(-c2nn[nH]n2)cc1,inactive
7,CC1Cc2ccccc2N1C(=O)Cn1cnc2ccccc2c1=O (configuration not stated),inactive
8,CCCCn1c(SCc2ncc(-c3ccccc3)o2)nc2cc(S(N)(=O)=O)ccc21,inactive
9,Cc1nn(CC(=O)Nc2ccc3c(c2)nc(CN2CCCCC2)n3C)c(=O)c2ccccc12,inactive
10,Cc1cccc(OCc2nnc(SCn3nnc4ccccc4c3=O)o2)c1,inactive
11,CCOC(=O)c1c(C(C#N)C#N)cc(C)nc1C,inactive
12,Cc1ccc(C)c(NC(=O)C2CC(=O)N(C(C)C)C2)c1 (configuration not stated),inactive
13,C=CCn1c(N)c(C(=O)OCC(C)C)c2nc3ccccc3nc21,3300 nM (active)
14,CN(c1nc2ccccc2n2c(-c3ccco3)nnc12)S(=O)(=O)c1ccccc1,39 nM (active)
15,CCN(Cc1ccncc1)C(=O)c1cccc(S(=O)(=O)N2CCOCC2)c1,inactive
16,COc1ccccc1C(=O)NCCn1cc(SCC(=O)NCc2ccco2)c2ccccc21,inactive
17,COc1ccc(CCNC(=O)CSc2nnc(-c3cccc(F)c3)o2)cc1OC,inactive
18,CCC(=O)Nc1ccc(C(=O)Nc2ccc3c(c2)C(=O)N(CC2CCCO2)C3=O)cc1 (configuration not stated),120 nM (active)
19,O=C(Nc1cccc2cccnc12)c1cccc(N2C(=O)CCC2=O)c1,inactive
20,c1csc(CN2CCN(Cc3cccs3)C2c2cccs2)c1,inactive
21,Cc1ccc(S(=O)(=O)N2CCCC2C(=O)NCc2ccco2)cc1 (configuration not stated),inactive
22,COC(=O)Nc1ncc(CN2C(=O)c3ccccc3C2=O)s1,inactive
23,O=C(NCc1ccc2c(c1)OCO2)c1ccc2c(c1)C(=O)N(CC1CCCO1)C2=O (configuration not stated),inactive

row,Compound,max dye-equivalent concentration
1,COc1ccc(-n2ncc3c(N4CCCc5ccccc54)ncnc32)cc1,39 nM (active)
2,CC(C)CNS(=O)(=O)c1ccc(OCC(=O)Nc2ccc3c(c2)OCO3)c(Cl)c1,inactive
3,Nc1ccc(SCCN2C(=O)c3ccccc3C2=O)cc1,inactive
4,Cc1ccnc(SCCn2c(Br)nc3c2c(=O)[nH]c(=O)n3C)n1,inactive
5,Cc1cccc2cc(CN(Cc3ccc4c(c3)OCO4)Cc3nnnn3C3CCCC3)c(=O)[nH]c12,inactive
6,Cc1cnc(CNc2cc(-c3c(C)noc3C)ncn2)cn1,18 nM (active)
7,O=C(COC(=O)c1ccc(Oc2ccccc2)cc1)Nc1nnc(-c2ccccc2)o1,inactive
8,Cc1nc(NC(CC(C)C)C(=O)O)c2nc(C)oc2n1 (configuration not stated),inactive
9,COCCNc1nc(-n2nc(C)cc2C)nc2sc3c(c12)CCCC3,920 nM (active)
10,Cc1ccc(S(=O)(=O)NCC(=O)N(CC(=O)NC2CCCCC2)Cc2ccco2)cc1,inactive
11,Nc1nonc1-c1nc2ccccc2n1Cc1ccc(F)cc1,inactive
12,CC[C@]1(O)CC2CN(CCc3c([nH]c4ccccc34)[C@@](C(=O)OC)(c3cc4c(cc3OC)N(C=O)[C@H]3[C@@](O)(C(=O)OC)[C@H](OC(C)=O)[C@]5(CC)C=CCN6CC[C@]43[C@@H]65)C2)C1 (some centres not stated),inactive
13,Cc1ccc(-n2nc(-c3ccco3)cc2C(=O)NCc2cccnc2)cc1,inactive
14,CN1CCN(CCCNC(=O)c2cc3c(=O)oc4ccccc4c3s2)CC1,inactive
15,Cc1cc(C(=O)CC#N)c(C)n1CC(F)(F)F,inactive
16,COc1cccc(Cn2c(=O)c(-c3ccccc3)nc3cnc(OC)nc32)c1,inactive
17,O=c1cc(CSc2ccc(Cl)cc2)nc(N2CCOCC2)[nH]1,inactive
18,CCCOc1cccc(C(=O)Nc2nnn(CCC)n2)c1,inactive
19,Cc1ccc(C(c2nnnn2CS(=O)(=O)c2ccc(C)cc2)N2CCC(C(N)=O)CC2)cc1 (configuration not stated),inactive
20,CCN1C(=O)/C(=C\N2CCN(c3cccc(Cl)c3)CC2)SC1=S,inactive
